Activity calls are given as the source filed them. Unless noted, no rule for the calls is given here.
Assays:
[1] = resazurin metabolic signal in HepG2 cells – cell-based, resazurin fluorescence, 24 h, PK04 Diversity Set, profiling panel (AID 1172); settings: HepG2 viability, higher = more signal; also: test concentration not given here
[2] = budding yeast growth changes without added modifier – OD600, strain BY4716, 24 h, basal condition, primary screen (AID 1173); settings: S. cerevisiae BY4716 growth, OD600, 24 h; higher = more signal, called active from +8 up or from −8 down
[3] = viability profiling in MM1S myeloma cells – cell-based, resazurin fluorescence, basal, 24 h, PK04 Diversity Set, profiling panel (AID 1174); settings: higher = more signal, called active from +8 up or from −8 down;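 also: MM1S multiple myeloma cell line; test concentration not given here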
[4] = target: Dihydroorotate dehydrogenase (quinone), mitochondrial (Plasmodium falciparum (isolate 3D7)) (UniProt Q08210); assay: inhibition of P. falciparum DHODH – biochemical, C-terminal His tag, absorbance 600 nm, primary screen (AID 1175); settings: PfDHODH enzyme, DCIP absorbance 600 nm; higher = more signal, called active from +8 up or from −8 down;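 also: recombinant parasite enzyme with a five histidine tag at its C terminus; test concentration not given here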
Sequence of Dihydroorotate dehydrogenase (quinone), mitochondrial (Plasmodium falciparum (isolate 3D7)) (Q08210 whole entry, looked up): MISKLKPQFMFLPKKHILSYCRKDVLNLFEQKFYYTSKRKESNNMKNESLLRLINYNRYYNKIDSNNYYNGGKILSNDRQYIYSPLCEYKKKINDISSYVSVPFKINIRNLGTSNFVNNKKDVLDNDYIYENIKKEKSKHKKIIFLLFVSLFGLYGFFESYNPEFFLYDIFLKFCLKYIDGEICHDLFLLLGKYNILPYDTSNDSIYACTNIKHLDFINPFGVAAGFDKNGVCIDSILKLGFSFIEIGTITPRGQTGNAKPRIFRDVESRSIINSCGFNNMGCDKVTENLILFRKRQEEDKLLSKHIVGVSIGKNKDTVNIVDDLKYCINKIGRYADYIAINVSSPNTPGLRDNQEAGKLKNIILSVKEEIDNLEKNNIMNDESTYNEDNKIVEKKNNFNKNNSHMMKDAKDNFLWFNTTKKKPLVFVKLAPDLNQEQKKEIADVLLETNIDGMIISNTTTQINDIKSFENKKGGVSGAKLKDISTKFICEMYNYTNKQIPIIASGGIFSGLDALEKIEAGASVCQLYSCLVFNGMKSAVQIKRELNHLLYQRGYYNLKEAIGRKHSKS

[5] = inhibition of PAO1 biofilm formation – strain PAO1, LB-PBS medium, absorbance 600 nm, primary screen (AID 1176); also: test concentration not given here; settings: P. aeruginosa PAO1 growth/biofilm, A600, 12 h; higher = more signal
[6] = growth modulation of vineyard yeast isolate – strain RM11-1a, OD600, basal, 24 h, primary screen (AID 1177);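 also: cultures grown under basal conditions with no added stressor; test concentration not given here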; settings: S. cerevisiae RM11-1a growth, OD600, 24 h; higher = more signal, called active from +8 up or from −8 down
[7] = growth of efflux-deficient E. coli DRC39 – strain DRC39, OD650, 24 h, E. coli filamentation inducers, primary screen (AID 1178);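 also: growth measured as culture turbidity by optical density at 650 nm; test concentration not given here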; settings: E. coli DRC39 acrAB, higher = more signal, called active from +8 up or from −8 down
[8] = growth of efflux-deficient E. coli DRC39 – strain DRC39, OD650, 48 h, E. coli filamentation inducers, primary screen (AID 1179);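 also: screen aims at cell division blockers that make cells filament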; settings: E. coli DRC39 delta-acrAB growth, higher = more signal, called active from +8 up or from −8 down
[9] = viability profiling in RPMI8226 myeloma cells – cell-based, resazurin fluorescence, basal, 24 h, PK04 Diversity Set, profiling panel (AID 1180); settings: higher = more signal;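 also: RPMI8826 multiple myeloma cell line at 5000 cells per well; test concentration not given here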
[10] = target: E3 ubiquitin-protein ligase XIAP (Homo sapiens) (UniProt P98170); assay: small molecules binding XIAP protein – biophysical, small-molecule microarray, fluorescence 635 nm, primary screen (AID 1181); settings: higher = more signal;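 also: score merges 667 nm emission and signal to noise over triplicate slides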
Sequence of E3 ubiquitin-protein ligase XIAP (Homo sapiens) (P98170 whole entry, looked up): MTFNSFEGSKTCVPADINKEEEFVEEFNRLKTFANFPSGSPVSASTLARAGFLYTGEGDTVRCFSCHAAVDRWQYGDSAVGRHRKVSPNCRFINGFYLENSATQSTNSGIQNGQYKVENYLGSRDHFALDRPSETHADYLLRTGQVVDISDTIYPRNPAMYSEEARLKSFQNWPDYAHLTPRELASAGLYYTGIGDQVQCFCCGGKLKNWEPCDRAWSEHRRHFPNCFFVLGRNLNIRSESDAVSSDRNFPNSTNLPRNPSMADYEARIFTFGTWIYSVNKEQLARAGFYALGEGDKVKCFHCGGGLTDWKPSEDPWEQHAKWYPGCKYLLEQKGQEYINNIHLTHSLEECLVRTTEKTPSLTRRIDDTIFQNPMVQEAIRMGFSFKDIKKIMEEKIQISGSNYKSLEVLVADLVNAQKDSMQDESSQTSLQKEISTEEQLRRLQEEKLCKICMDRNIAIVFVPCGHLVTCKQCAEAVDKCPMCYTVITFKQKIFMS

SMILES	z-score [1]	z-score [2]	z-score [3]	composite z-score [4]	z-score [5]	z-score [6]	z-score [7]	z-score [8]	z-score [9]	composite z-score [10]
C[C@]1(C(=O)NC2CC2)c2ccccc2C(=O)N(Cc2cc(F)cc(C(F)(F)F)c2)[C@H]1c1ccc(CO)cc1	1.53	0.411 (inactive)	0.872 (inactive)	0.712 (inactive)	-0.646 (inactive)	1.34 (inactive)	0.425 (inactive)	0.401 (inactive)	1.04	0.195
[N-]=[N+]=Nc1ccccc1C[C@]1(C(=O)N2CCCCC2)N=C(c2ccc(OCCCO)cc2)O[C@H]1c1ccccc1	-0.256	-1.04 (inactive)	-2.4 (inactive)	-0.343 (inactive)	0.522 (inactive)	0.864 (inactive)	0.463 (inactive)	0.647 (inactive)	-2.06	-0.102
CCOC(=O)C[C@H]1[C@H](OC(=O)c2ccc(-c3ccccc3)cc2)[C@@H](NC(=O)c2ccc(-c3ccccc3)cc2)c2cc(OCCCO)ccc2N1C(=O)c1ccccc1	-0.697	1.36 (inactive)	-1.01 (inactive)	-0.0085 (inactive)	0.0307 (inactive)	0.795 (inactive)	-0.168 (inactive)	-0.331 (inactive)	-0.967	0.0766
CS(=O)(=O)CCOC(=O)C1=CC(CCCO)=CC(C2CC2)N(Cc2sc3ccccc3c2Cl)C=C1C(=O)OCCS(C)(=O)=O (stereo not given)	-0.0631	-6.21 (inactive)	-0.548 (inactive)	-0.559 (inactive)	0.0478 (inactive)	0.155 (inactive)	0.564 (inactive)	0.156 (inactive)	-0.541	0.431
C=CCNC(=O)[C@H]1[C@@H]2C(=O)O[C@@H](c3ccccc3)[C@@H](c3ccccc3)N2[C@@H](c2ccc(OCCO)cc2)[C@]12C(=O)N(C(=O)OCCOC)c1ccc(C#CCNC(N)=O)cc12	0.263	1.88 (inactive)	0.31 (inactive)	-0.193 (inactive)	1.45 (inactive)	3.01 (inactive)	1.45 (inactive)	1.24 (inactive)	1.09	0.0313
CCCCC(=C=CC[C@H](O)c1ccccc1OCCO)CCO	-0.259	-1.3 (inactive)	0.189 (inactive)	-0.228 (inactive)	0.755 (inactive)	0.493 (inactive)	-0.295 (inactive)	-0.224 (inactive)	-0.0336	-0.223
COCCOC(=O)N1C(=O)[C@@]2(c3cc(C#CCCO)ccc31)[C@H](C(=O)N1CCN(c3ncccn3)CC1)[C@H]1C(=O)O[C@H](c3ccccc3)[C@H](c3ccccc3)N1[C@@H]2c1ccc(OCCO)cc1	0.739	2.7 (inactive)	-0.632 (inactive)	-0.486 (inactive)	1.17 (inactive)	2.75 (inactive)	-0.77 (inactive)	-0.548 (inactive)	0.555	0.0432
CCCCC(=C=CC[C@H](O)c1cccc(OCCO)c1)C[C@H](O)c1cc(Cl)cc(Cl)c1O	1.89	-2.65 (inactive)	0.356 (inactive)	0.189 (inactive)	0.318 (inactive)	0.275 (inactive)	1.07 (inactive)	0.923 (inactive)	0.242	-0.206
CC(C)C(=C=CC[C@H](O)c1cccc(OCCO)c1)C[C@H](O)c1ccccn1	1.91	0.589 (inactive)	0.106 (inactive)	-0.332 (inactive)	0.625 (inactive)	-0.69 (inactive)	1.61 (inactive)	1.5 (inactive)	0.681	0.0436
COc1ccc(C(=O)Nc2ccc(CN3C(=O)[C@@]4(O[C@@H](CC(=O)N(CCO)Cc5ccccc5)[C@H]([Si](C)(C)c5ccc(OC)cc5)[C@H]4C)c4ccccc43)cc2)cc1	1.4	0.164 (inactive)	-0.952 (inactive)	-1.53 (inactive)	0.814 (inactive)	0.961 (inactive)	0.7 (inactive)	0.439 (inactive)	-1.29	0.101
COc1ccc(NN2C(C(O)c3ccc(F)cc3)C=CC3C(=O)N(C4CCCCC4)C(=O)C32)cc1 (stereo not given)	-0.598	0.0789 (inactive)	-0.209 (inactive)	-0.328 (inactive)	1.68 (inactive)	0.816 (inactive)	-0.385 (inactive)	-0.0595 (inactive)	-0.352	-0.0726
C=CC[C@H](OC(=O)Nc1ccc(SC)cc1)c1ccc(O)c(F)c1	-0.124	-15.5 (active)	-0.868 (inactive)	-1.32 (inactive)	1.1 (inactive)	-11 (active)	0.332 (inactive)	-0.343 (inactive)	-1.54	0.0297
C=CC[C@]1(C(N)=O)N=C(c2ccc(OCCCO)cc2)O[C@H]1c1ccccc1N=[N+]=[N-]	0.021	-0.925 (inactive)	-0.362 (inactive)	0.315 (inactive)	0.274 (inactive)	1.32 (inactive)	2.12 (inactive)	2 (inactive)	-0.733	0.217
C=C(COC)C(=O)CC[C@H](OC(C)=O)c1ccccc1OCCO	-0.812	-0.86 (inactive)	-2.03 (inactive)	-1.56 (inactive)	-0.435 (inactive)	-0.0727 (inactive)	0.732 (inactive)	0.373 (inactive)	-2.37	0.0153
CCOC(=O)C=C1C[C@@H](c2cccc([N+](=O)[O-])c2)O[C@@H](c2cccc([N+](=O)[O-])c2)O1	0.151	2.03 (inactive)	0.226 (inactive)	0.917 (inactive)	0.285 (inactive)	1.79 (inactive)	-0.402 (inactive)	0.335 (inactive)	-0.969	0.127
C=CC[C@]12N=C(c3ccc(OCCCO)cc3)O[C@H]1c1ccccc1N(CCC)C2=O	-0.151	-1.91 (inactive)	-1.14 (inactive)	-0.536 (inactive)	1.24 (inactive)	0.208 (inactive)	0.181 (inactive)	-0.464 (inactive)	-0.65	0.0655
CC(C)(C)OC(=O)CC[C@]1(C(=O)N2CCOCC2)COC(c2ccc(OCCCO)cc2)=N1	0.329	-0.444 (inactive)	0.475 (inactive)	-0.0274 (inactive)	0.149 (inactive)	0.568 (inactive)	1.21 (inactive)	1.37 (inactive)	0.227	0.0996
C=C(CCCC)C(=O)CC[C@H](OC(=O)c1ccccc1-c1ccccc1C(=O)O)c1cccc(OCCO)c1	-1.01	-1.21 (inactive)	-0.821 (inactive)	-0.347 (inactive)	1.09 (inactive)	0.0742 (inactive)	-0.778 (inactive)	-0.689 (inactive)	-0.432	-0.138
[N-]=[N+]=NCc1ccccc1C[C@@]1(C(=O)NCCN2CCOCC2)N=C(c2ccc(OCCCO)cc2)O[C@@H]1c1ccccc1	-0.419	-2.05 (inactive)	-0.909 (inactive)	0.742 (inactive)	-0.0025 (inactive)	-0.411 (inactive)	0.594 (inactive)	-0.959 (inactive)	-1.02	0.0297
O=C1OCCC/C=C\[C@H]2OC34C=CCN(Cc5ccccc5)C(=O)[C@H]3N(CCO)C(=O)[C@@H]4C12 (stereo not given in full)	-0.122	-0.662 (inactive)	0.99 (inactive)	-0.0771 (inactive)	-0.152 (inactive)	-0.23 (inactive)	1.68 (inactive)	1.89 (inactive)	0.936	0.0015
C=C(C(=O)CC[C@H](OC(=O)c1ccccc1-c1ccccc1C(=O)O)c1ccc(OCCO)cc1)C(C)C	0.0716	-1.02 (inactive)	-0.22 (inactive)	-0.311 (inactive)	0.509 (inactive)	-0.711 (inactive)	-0.0716 (inactive)	-0.698 (inactive)	0	0.125

Source: PubChem BioAssay
